# According to PubChem BioAssay (EPA / NIEHS):
# Activity calls are given as the source filed them. How the source made its calls: active means hit-call score of the fitted dose curve at least 0.9, where 1 is the maximum; inactive means score below 0.9.
# Test: CCTE_Padilla_ZF_Score.Craniofacial: CCTE's 144 Hour Post-fertilization zebrafish Assay Score for Craniofacial Malformation, Padilla Lab (AID 2284405)
# Description: CCTE_Padilla_ZF_Phenotype_Score is a whole embryo, multiplexed assay using zebrafish ova exposed for 144 hours post fertilization on a 96-well plate.CCTE_Padilla_ZF_Score.Craniofacial is one of one assay component(s) measured or calculated from the CCTE_Padilla_ZF_Phenotype_Score assay. It is designed to make measurements of zebrafish development as detected with brightfield microscopy of developing zebrafish embryos.Data from the assay component CCTE_Padilla_ZF_Score.Craniofacial was analyzed into 1 assay endpoints. This assay endpoint, CCTE_Padilla_ZF_Score.Craniofacial, was analyzed in the positive analysis fitting direction relative to DMSO as the negative control and baseline of activity. Using a type of viability reporter, gain-of-signal activity can be used to understand changes in developmentals as they relate to the whole embryo. To generalize the intended target to other relatable targets, this assay endpoint is annotated to the zebrafish development intended target family, where the subfamily is craniofacial morphogenesis.
# Zebrafish husbandry: Wild type adult zebrafish (Danio rerio; undefined outbred stock obtained from Aquatic Research Organisms, Hampton, NH, 03842) were housed in an AAALAC-approved animal facility at 28C with a 14:10 h light: dark cycle (lights on at 08:30 h). Adult fish (2-3 females per male; density = 15-20 adults per tank) were kept in one of several 9-liter (L) flow-through colony tanks (Aquaneering Inc., San Diego, CA). All adults in a colony tank were placed in a 2 L (static) breeding tank (Aquatic Habitats, Apopka, FL) one hour prior to light onset. Typically, adults from two to three colony tanks were mated on the same day. Two hours after light onset the adults were returned to the colony tank. All embryos were gathered from each breeder tank, pooled, and placed in a 28C water bath for 2 h, followed by two washes with 0.06% bleach (v/v) in 10% Hanks' Balanced Salt Solution (13.7 mM NaCl 0.54 mM KCl, 25 uM Na2HPO4, 130 uM CaCl2 100 um MgSO4 and 420 um NaHCO3,), hereafter referred to as Hanks' solution, for 5 min in order to remove any residual bacteria or fungi. Immediately following washing, the embryos were examined, and healthy embryos were separated from dead or unfertilized eggs and moved into fresh Hanks'. Chemical exposures: Zebrafish embryos were exposed in 96-well plates. Between 6- and 8-hours post fertilization (hpf), healthy embryos (with chorions) were transferred, one embryo per well, into 96 well (0.5 mL) microtiter plates (Cell Culture-Treated, Flat-Bottom Microplate 96 well [Corning Costar, Kennebunk, ME; Cat 09-761-145]) filled with 200 uL of Hanks' solution. A random number generator was used to assign the order in which the rows of embryos were plated in 96 well plates each week. After plating, the embryos were dosed with 0.8 uL of the chemical dosing solution then immediately sealed with AlumaSeal II (Excel Scientific Inc, Victorville, CA) to prevent volatilization of the chemicals, and then placed in a leakproof secondary container. These containers were placed in an incubator maintained on a 14:10 h light: dark cycle at 26C for rearing. On 5 dpf, live larvae were gently moved out of the plate with test chemicals and into a new 96 well mesh plate (Millipore Corp., Bedford, MA) with just the Hanks' solution. Once within the mesh well plate, the animals were rinsed with 400 uL of fresh Hanks' three times, and then the plates were covered with a non-adhesive material (Microseal A, BioRad, Hercules, CA), plate lid added, and then plate sides wrapped in Parafilm (PM992, Bermis Company, Neenah, WI), and returned to the incubator. […]
Structure (SMILES),outcome,AC50
O=C(Cl)C(F)(F)C(F)(F)C(F)(F)C(F)(F)C(F)(F)C(F)(F)C(F)(F)C(F)(F)F,inactive,–
FC(F)(F)C(F)(F)CNCC(F)(F)C(F)(F)F,inactive,–
O=C(O)C(F)(F)C(F)(F)C(F)(F)C(F)(F)C(F)(F)C(F)(F)C(F)(F)C(F)(F)Cl,–,35.7 µM (active)
O=C(O)C(F)(F)C(F)(F)C(F)(F)C(F)(F)F,inactive,–
C=CC(F)(F)C(F)(F)C(F)(F)C(F)(F)C(F)(F)C(F)(F)C(F)(F)C(F)(F)F,inactive,–
FC(F)(F)C(F)(F)C(F)(F)C(F)(F)C(F)(F)C(F)(F)C(F)(F)I,inactive,–
CC(C)(C)C(=O)CC(=O)C(F)(F)C(F)(F)C(F)(F)F,–,30.3 µM (active)
C=CC(=O)OCC(F)(F)C(F)(F)C(F)(F)C(F)(F)COC(=O)C=C,inactive,–
FC(F)(Br)C(F)(F)C(F)(F)C(F)(F)C(F)(F)C(F)(F)Br,inactive,–
NC(=O)C(F)(F)C(F)(F)C(F)(F)C(F)(F)F,inactive,–
CCO[Si](CCC(F)(F)C(F)(F)C(F)(F)C(F)(F)C(F)(F)C(F)(F)F)(OCC)OCC,inactive,–
O=C(O)C(F)(F)C(F)(F)C(F)(F)F,inactive,–
Cc1ccc(S(=O)(=O)OCC(F)(F)C(F)(F)C(F)(F)C(F)(F)C(F)(F)C(F)F)cc1,inactive,–
O=S(=O)(O)C(F)(F)C(F)(F)C(F)(F)C(F)(F)C(F)(F)C(F)(F)C(F)(F)F,–,65.3 µM (active)
O=C(O)C(F)(OC(F)(F)C(F)(OC(F)(F)C(F)(F)C(F)(F)F)C(F)(F)F)C(F)(F)F (stereo not given),inactive,–
FC(F)(F)C(F)(F)C(F)(F)CI,inactive,–
FC(F)(F)C(F)(F)C(F)(F)C(F)(F)C(F)(F)C(F)(F)C(F)(F)C(F)(F)F,inactive,–
O=C(O)C(F)(F)C(F)(F)C(F)(F)C(F)(F)C(F)(F)C(F)(F)C(F)(F)C(F)(F)C(F)(F)C(F)(F)C(F)(F)C(F)(F)C(F)(F)F,inactive,–
CCCCCCCCC(F)(F)C(F)(F)C(F)(F)C(F)(F)C(F)(F)C(F)(F)F,inactive,–
C=C(C)C(=O)OCCC(F)(F)C(F)(F)C(F)(F)C(F)(F)C(F)(C(F)(F)F)C(F)(F)F,inactive,–

Structure (SMILES),outcome,AC50
FC(F)(I)C(F)(F)C(F)(F)C(F)(F)I,–,76.2 µM (active)
O=S(=O)(OCCOC(F)(F)F)C(F)(F)F,inactive,–
FC(F)(F)C(F)(F)C(F)(F)C(F)(F)C(F)(F)C(F)(F)CCS,inactive,–
FC(F)(F)C(F)(F)C(F)(F)C(F)(F)C(F)(F)CCI,inactive,–
O=C(O)C(F)(F)C(F)(F)C(F)(F)C(F)(F)C(F)(F)C(F)(F)C(F)(F)C(F)(F)C(F)(F)C(F)(F)C(F)(F)C(F)(F)F,inactive,–
O=C(CC(=O)C(F)(F)C(F)(F)F)C(F)(F)F,inactive,–
OCCCC(F)(F)C(F)(F)C(F)(F)C(F)(F)C(F)(F)C(F)(F)C(F)(F)F,inactive,–
FC(F)(F)C(F)(F)C(F)(F)C(F)(F)C(F)(F)C(F)(F)C(F)(F)Br,inactive,–
C=CC(=O)OCC(F)(F)C(F)(F)C(F)(F)C(F)(F)C(F)(F)C(F)(F)C(F)(F)F,inactive,–
O=S(=O)(OCC(F)F)C(F)(F)F,inactive,–
FC(F)(F)C(F)(F)C(F)(F)C(F)(F)C(F)(F)C(F)(F)CC1CO1 (stereo not given),inactive,–
FC(F)(F)C(F)(F)C(F)(F)N(C(F)(F)C(F)(F)C(F)(F)F)C(F)(F)C(F)(F)C(F)(F)F,inactive,–
OCCCC(F)(F)C(F)(F)C(F)(F)F,inactive,–
FC(F)(F)C(F)(F)C(F)(F)C(F)(F)C(F)(F)C(F)(F)C(F)(F)C(F)(F)CCS,inactive,–
O=C(O)C(F)(F)C(F)(F)OC(F)(F)F,inactive,–
O=C(O)C(F)(F)C(F)(F)C(F)(F)C(F)(F)C(F)(F)C(F)(F)C(F)(F)C(F)(F)C(F)(F)C(F)F,inactive,–
O=C(O)C(F)(OC(F)(F)C(F)(OC(F)(F)C(F)(OC(F)(F)C(F)(F)C(F)(F)F)C(F)(F)F)C(F)(F)F)C(F)(F)F (stereo not given),inactive,–
OCC(F)(F)C(F)(F)C(F)(F)C(F)(F)C(F)(F)C(F)(F)F,inactive,–
O=P(O)(O)OCCC(F)(F)C(F)(F)C(F)(F)C(F)(F)C(F)(F)C(F)(F)F,inactive,–
O=C(O)C=C(C(F)(F)F)C(F)(F)F,inactive,–
